Tested on: Vero E6 infected with SARS-CoV-2
Assay: inhibition of SARS-CoV-2 cytopathic effect; higher = more antiviral protection, active = above 15
Settings: 48 h

Measured: inhibition of SARS-CoV-2 cytopathic effect

FC(F)(F)c1cccc(-c2noc(-c3cc(-c4ccccc4)c(C(F)(F)F)s3)n2)c1
inactive: 1 nM 1.19% | 8.33 nM 0.95% | 100 nM -0.54% | 833.33 nM 1.01% | 10000 nM 1.68%

CC(/C=C1\SC(=S)N(CC(=O)O)C1=O)=C\c1ccccc1 [epalrestat]
inactive: 1 nM -1.25% | 8.33 nM -1.52% | 100 nM -1.17% | 833.33 nM 1.15% | 10000 nM -0.07%

Cc1c2oc3c(C)ccc(C(=O)N[C@@H]4C(=O)N[C@H](C(C)C)C(=O)N5CCC[C@H]5C(=O)N(C)CC(=O)N(C)[C@@H](C(C)C)C(=O)O[C@@H]4C)c3nc-2c(C(=O)N[C@@H]2C(=O)N[C@H](C(C)C)C(=O)N3CCC[C@H]3C(=O)N(C)CC(=O)N(C)[C@@H](C(C)C)C(=O)O[C@@H]2C)c(N)c1=O [dactinomycin]
inactive: 1 nM -0.42% | 8.33 nM 3.96% | 100 nM -3.53% | 833.33 nM -8.77% | 10000 nM -14.8%

COC1=C2C[C@@H](C)C[C@H](OC)[C@H](O)[C@@H](C)/C=C(\C)[C@H](OC(N)=O)[C@@H](OC)/C=C\C=C(/C)C(=O)NC(=CC1=O)C2=O [geldanamycin]
inactive: 1 nM 1.08% | 8.33 nM 2.06% | 100 nM 0.35% | 833.33 nM -3.32% | 10000 nM -4.4%

C[C@H]1C[C@H]2[C@@H]3CCC4=CC(=O)C=C[C@]4(C)[C@H]3C(=O)C[C@]2(C)[C@@]1(O)C(=O)CO [Betapar (Meprednisone)]
inactive: 1 nM 0.88% | 8.33 nM 0.92% | 100 nM 2.1% | 833.33 nM 0.12% | 10000 nM 4.2%
